In all, about 39,000 sequences were measured (“fluorescence intensity (a.u.)”: median about 4,300, highest 2% from about 39,000 on). For the sample, the highest values were picked, then their nearest neighbours and some sequences at random.
Biological target: T1, OsSMF1 (Oryza sativa, UniProt Q6ZLB0 1-436)
T1 sequence: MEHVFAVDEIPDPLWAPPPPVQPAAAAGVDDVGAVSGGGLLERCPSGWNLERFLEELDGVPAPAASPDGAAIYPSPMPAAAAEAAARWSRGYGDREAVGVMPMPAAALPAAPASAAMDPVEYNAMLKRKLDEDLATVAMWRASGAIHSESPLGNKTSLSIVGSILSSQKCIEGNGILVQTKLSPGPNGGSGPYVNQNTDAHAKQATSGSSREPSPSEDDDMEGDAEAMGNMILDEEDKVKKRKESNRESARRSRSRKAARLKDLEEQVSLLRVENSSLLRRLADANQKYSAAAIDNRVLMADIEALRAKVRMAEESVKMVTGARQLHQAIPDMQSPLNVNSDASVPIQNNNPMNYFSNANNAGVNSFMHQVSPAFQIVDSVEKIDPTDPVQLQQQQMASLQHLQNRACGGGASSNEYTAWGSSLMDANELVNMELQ
Assay: protein-binding microarray (RPBM); PBS, 2% BSA, 51.3 ng/ul salmon testes DNA, 50 uM zinc acetate, 200 nM TF, 25 C, 1 h; high values mean tight binding
Settings: protein: recombinant; tags: N-terminal polyhistidine and DsRed monomer fusion (pET32a); chain copies: 2; label: CyDye5-dUTP incorporated in the synthesized complementary strand; 3' TTTTT single-stranded linker to array surface; dsDNA, one strand shown
Outline: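 Transcription factors, each fused N-terminally to a polyhistidine tag and DsRed, were expressed in E. coli BL21-CodonPlus and purified on Ni–NTA. A custom Agilent array was made double-stranded by primer extension with Cy5-dUTP and blocked with 2% BSA. It was incubated with 200 nM protein in PBS, 2% BSA, salmon testes DNA and 50 µM zinc acetate at 25 °C for 1 h, then washed. The binding signal is per-feature fluorescence intensity (arbitrary units) read on an Axon 4000B scanner.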

Row | Sequence | binding signal
1 | GTCATGGATCAAATCATCATGTATATCATCCGTCGTCGTGCGGAGTCACCTAGTGCAG | 3180 fluorescence intensity (a.u.)
2 | CCATCACCTCGTCGTCCCCGTCACCGCGCCTCTCCCGCTGCGGAGTCACCTAGTGCAG | 3780 fluorescence intensity (a.u.)
3 | TTTGCGATGCTGACTGGTCTGAGAGCCTTGATCCGATGGTCGGAGTCACCTAGTGCAG | 44800 fluorescence intensity (a.u.)
4 | TAAAGTAAACTCGATCTCTTTCCGAGAAGTGTATTATTTTCGGAGTCACCTAGTGCAG | 41400 fluorescence intensity (a.u.)
5 | AAGCTAGTCACACATCACCATCACACACACCAAGCCACACCGGAGTCACCTAGTGCAG | 4460 fluorescence intensity (a.u.)
6 | TCACGCTCTCAACGCTGCTGTGTCACGTCACGTCACGCGCCGGAGTCACCTAGTGCAG | 16400 fluorescence intensity (a.u.)
7 | ACAGGTAGCTCCATATCTTGTTCATATTGACATACACAATCGGAGTCACCTAGTGCAG | 31500 fluorescence intensity (a.u.)
8 | CATGTTCGTGCGCCGTCACTACAGGCACCTCGCTGTCAACCGGAGTCACCTAGTGCAG | 40100 fluorescence intensity (a.u.)
9 | GCTATATATTTGTTGATCAGCTAGGCTGTCAGCAGTTTAGCGGAGTCACCTAGTGCAG | 3650 fluorescence intensity (a.u.)
10 | CGCCAGCCACCTCCGGCGCCGTTCGCCAGCCACCACGCGCCGGAGTCACCTAGTGCAG | 37900 fluorescence intensity (a.u.)
11 | CATTCCCCTCTCCCCAATTTACCATACACACATGGATGTACGGAGTCACCTAGTGCAG | 3640 fluorescence intensity (a.u.)
12 | CGCCGCCTCCGCCTCCGCCTCCGCTGCTCGCCGACCGGAGCGGAGTCACCTAGTGCAG | 4680 fluorescence intensity (a.u.)
13 | GGTAATAGTGTCAACATATTGCATTAAGATGATTGCAGTGCGGAGTCACCTAGTGCAG | 24300 fluorescence intensity (a.u.)
14 | TGCAAATTGCGAGACGGATTTATTAAGCCTAGTTAATCCGCGGAGTCACCTAGTGCAG | 39400 fluorescence intensity (a.u.)
15 | TAATTGGGGTGATGTGGCTAATTCTCAAAGCAGTTTTATACGGAGTCACCTAGTGCAG | 5820 fluorescence intensity (a.u.)
16 | CCAAAATTAGCTTCGGTCGGTACAAACACCAGAATTCAGCCGGAGTCACCTAGTGCAG | 3220 fluorescence intensity (a.u.)
17 | TCTACTGCAATTAGTTGATTCAGCTAGTAGCAAACATAATCGGAGTCACCTAGTGCAG | 54800 fluorescence intensity (a.u.)
18 | GCCTCCACCTCGCTGCTGCTCCGCCAGCTAGTAGCCGCCACGGAGTCACCTAGTGCAG | 3350 fluorescence intensity (a.u.)
19 | GCCCCGCGGCTTCCGGCTGCCGTCGCCGCGAGCCCCGTGGCGGAGTCACCTAGTGCAG | 5050 fluorescence intensity (a.u.)
20 | TCTCGCTTAATGTTTTCTTTACACATACGATGCTTTAGATCGGAGTCACCTAGTGCAG | 3790 fluorescence intensity (a.u.)
21 | CAAATGCCACCTAAGCGCCACGTCAACCCCATAGACTAGGCGGAGTCACCTAGTGCAG | 34200 fluorescence intensity (a.u.)
22 | AAAACTTGCAACTGCAATTCATGTCAATTTGCCACATCACCGGAGTCACCTAGTGCAG | 13200 fluorescence intensity (a.u.)

Row | Sequence | binding signal
23 | CGTGAGCGGGTGGTGGTGGTGATGGCGTTCGCGGTGGCGACGGAGTCACCTAGTGCAG | 3520 fluorescence intensity (a.u.)
24 | TATGTTGAGTTTGAATTTGTATATTTATGAAATGGCATATCGGAGTCACCTAGTGCAG | 33000 fluorescence intensity (a.u.)
25 | TCTCCTCTCGCTCTCGCCATCTCGCCGCCGGCCTCCTCCACGGAGTCACCTAGTGCAG | 3240 fluorescence intensity (a.u.)
26 | TACGTTGAATATTACCCTCTTGATGACTTGACTAATTTTACGGAGTCACCTAGTGCAG | 3880 fluorescence intensity (a.u.)
27 | CGACTACGAGACGCGAGGTTGAAGACAAGTAAGTACTCCTCGGAGTCACCTAGTGCAG | 65500 fluorescence intensity (a.u.)
28 | CACCTAGCATGCATAGGACGAGGCATTTAATTTTACTTATCGGAGTCACCTAGTGCAG | 22000 fluorescence intensity (a.u.)
29 | GGCCCCACATGTCATCTCCTCCCTTTCTTCTTCCTCCCCTCGGAGTCACCTAGTGCAG | 4040 fluorescence intensity (a.u.)
30 | CGTCTCATTCTCTCTCCACATTTCCTTTTGATCCCTTCTCCGGAGTCACCTAGTGCAG | 24300 fluorescence intensity (a.u.)
31 | CGTCCGCAGCACGCCACGGTAGCGCGACACCCGGCCTTCCCGGAGTCACCTAGTGCAG | 4600 fluorescence intensity (a.u.)
32 | CCCAGCCCGGCGTCCCCTTCTCGGCTTCCTCCTCCACCATCGGAGTCACCTAGTGCAG | 4100 fluorescence intensity (a.u.)
33 | GCTATAATATATTGCAGCAGCAGCAGCAGTGGTGGTGGTGCGGAGTCACCTAGTGCAG | 3360 fluorescence intensity (a.u.)
34 | AATTCTAGGTCCAGCACTGTGCTTACCTGTATAGAAGCCTCGGAGTCACCTAGTGCAG | 3200 fluorescence intensity (a.u.)
35 | CATTCTTAATGTAAAATATGAATGTAAATGAAATGTATGCCGGAGTCACCTAGTGCAG | 3840 fluorescence intensity (a.u.)
36 | CCTCCATCTATGTCCTGCTGTCCAACATCTACGCGGATGCCGGAGTCACCTAGTGCAG | 3820 fluorescence intensity (a.u.)
37 | TCCCGCCACAAGCAACCAAGAAATCAAGAAACCGTTTCAGCGGAGTCACCTAGTGCAG | 19600 fluorescence intensity (a.u.)
38 | TAGAATTTCTCTTCATATAATGCTACGTCATTGCTATATACGGAGTCACCTAGTGCAG | 10300 fluorescence intensity (a.u.)
39 | GAGAATTCTCCACGAAAAGAGGAGAACGAACCACATCAAACGGAGTCACCTAGTGCAG | 3380 fluorescence intensity (a.u.)
40 | AAAGTCCGCTCGTGTTATTGGTAATTGAACTACTAAGCTACGGAGTCACCTAGTGCAG | 41300 fluorescence intensity (a.u.)
41 | CTGCACGTTACTCACGTGGCATCTCCAACTCTACCGCCAACGGAGTCACCTAGTGCAG | 7570 fluorescence intensity (a.u.)
42 | TGCAACCACCACCACCACGTCCCAAACTCGCACGTTTCTCCGGAGTCACCTAGTGCAG | 4090 fluorescence intensity (a.u.)
43 | GACCAAGATGACAAAGATTACTATTATACTGATGATAACCCGGAGTCACCTAGTGCAG | 34100 fluorescence intensity (a.u.)

From PMC7819943, “Rice protein-binding microarrays: a tool to detect cis-acting elements near promoter regions in rice”
